In the library only some 11% were active in any assay of this set; here they are far more common.
3T3 cytotox: cytotoxic compounds in NIH 3T3 cells; NIH 3T3 viability, CellTiter-Glo ATP luminescence, 48-72 h; Potency, µM (doses to about 96.7 µM), inactives show at the highest dose activity change, negative = cytotoxicity, hits mostly inhibitors; 94,000 tested, 4.3% active; AID 1345082; note: % is set by controls: 0 for no effect and ±100 for the full control effect; nearly all actives have a fitted effect of over 55% in size
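Mouse fibroblast NIH 3T3 cells, 400 per well, received compound via pintool and were incubated for 48 or 72 hr prior to CellTiter-Glo ATP luminescence measurement.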
Luciferase inh: blocks purified firefly luciferase enzyme activity; AID 1347043; purified P. pyralis luciferase, luminescence, biochemical; Potency, µM (doses to about 115 µM), hits mostly inhibitors; 76,000 tested, 2.5% active; P08659; note: % is set by controls: 0 for no effect and ±100 for the full control effect; nearly all actives have a fitted effect of over 65% in size
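Luminescence read by CCD imaging after purified firefly luciferase (10nM final) was added to substrate buffer holding 10uM D-luciferin and 10uM ATP, pH 7.5, pre-dosed with compound.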
NPR1 antag: blocks ANP-stimulated signaling of human Npr1 receptor; P16066; HEK293 hNpr1 GloSensor cGMP, ANP-stimulated luminescence; Potency, µM (highest dose often 46.3 µM), without a hit: top-dose activity change, negative = inhibition, hits mostly inhibitors; 76,000 tested, 1.6% active; AID 1347048; calls by dose curve; note: % is set by controls: 0 for no effect and ±100 for the full control effect; nearly all actives have a fitted effect of over 60% in size
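HEK293 cells stably expressing human Npr1 and cGMP GloSensor pGS-40F, loaded 2 h with 2% GloSensor reagent, given compound 30 min at room temperature. Luminescence read before and 20 min after 0.1 nM hNppA.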
HEK293 tox: kills HEK 293 cells. HEK 293 viability, ATP luminescence (CellTiter-Glo), 48-72 h. Potency, µM (doses to about 115 µM), without a hit: at the highest dose activity change, negative = cytotoxicity, most hits filed as inhibitors. 94,000 tested, 6.6% active; note: % is set by controls: 0 for no effect and ±100 for the full control effect; nearly all actives have a fitted effect of over 60% in size
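Luminescence from cellular ATP, measured with CellTiter-Glo, indicates HEK 293 viability. Cells plated at 250 cells/well are treated with compound for 48 or 72 hr at 37 degree Celsius before reagent addition.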
NPR1 antag cnf: hNpr1 antagonism, confirmation assay; shares compounds with NPR1 antag; HEK293 hNpr1 cGMP GloSensor luminescence, ANP-stimulated; Potency, µM (titrated, usually from 57.6 µM), for the others: top-dose activity change, negative = inhibition, usual class: inhibitors; 1,400 tested, 76% active; calls by dose curve; note: nearly all actives have a fitted effect of over 70% in size
Npr2 selectivity: antagonizes human Npr2, subtype selectivity check; HEK293 hNpr2 GloSensor cGMP luminescence, CNP-stimulated; Potency, µM (series often up to 57.6 µM), inactives show top-dose activity change, negative = inhibition, most hits filed as inhibitors; 1,400 tested, 67% active; AID 1347046; shares compounds with NPR1 antag; calls by dose curve; note: nearly all actives have a fitted effect of over 70% in size
Target sequence (P20594 whole entry, looked up): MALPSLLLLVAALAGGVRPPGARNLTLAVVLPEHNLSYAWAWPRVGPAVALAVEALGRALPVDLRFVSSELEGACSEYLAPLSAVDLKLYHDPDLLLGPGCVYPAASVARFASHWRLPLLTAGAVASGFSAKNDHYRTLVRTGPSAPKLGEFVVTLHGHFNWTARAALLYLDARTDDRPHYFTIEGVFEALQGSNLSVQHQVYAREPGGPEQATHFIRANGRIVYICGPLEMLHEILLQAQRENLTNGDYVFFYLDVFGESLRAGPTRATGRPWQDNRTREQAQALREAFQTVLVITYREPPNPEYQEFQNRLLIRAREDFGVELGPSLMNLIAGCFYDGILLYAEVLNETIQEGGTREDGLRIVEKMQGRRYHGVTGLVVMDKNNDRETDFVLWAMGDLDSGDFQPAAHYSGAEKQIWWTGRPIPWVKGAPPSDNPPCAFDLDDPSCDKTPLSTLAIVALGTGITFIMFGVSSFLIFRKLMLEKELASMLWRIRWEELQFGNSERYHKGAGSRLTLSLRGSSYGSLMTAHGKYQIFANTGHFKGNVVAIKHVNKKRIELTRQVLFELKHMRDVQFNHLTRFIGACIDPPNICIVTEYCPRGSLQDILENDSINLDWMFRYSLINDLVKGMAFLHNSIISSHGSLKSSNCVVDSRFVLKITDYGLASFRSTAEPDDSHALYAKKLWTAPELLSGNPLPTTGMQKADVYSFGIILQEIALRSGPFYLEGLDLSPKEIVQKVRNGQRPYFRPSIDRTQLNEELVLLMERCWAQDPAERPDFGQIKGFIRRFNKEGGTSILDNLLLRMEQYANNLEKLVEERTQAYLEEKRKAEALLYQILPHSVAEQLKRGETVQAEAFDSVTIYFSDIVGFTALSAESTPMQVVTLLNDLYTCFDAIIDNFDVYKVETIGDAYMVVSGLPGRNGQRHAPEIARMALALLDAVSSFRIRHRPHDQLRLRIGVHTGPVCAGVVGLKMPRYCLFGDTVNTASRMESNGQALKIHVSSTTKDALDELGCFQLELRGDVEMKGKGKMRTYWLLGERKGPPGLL
FLuc counter: FLuc enzyme inhibition, Npr1 counter-screen. shares compounds with NPR1 antag. purified FLuc enzyme, luminescence, Km substrate. Potency, µM (titrated, usually from 57.6 µM), for inactives: at the top dose activity change, negative = inhibition, actives largely listed as inhibitors. 1,400 tested, 0.7% active. AID 1347047; note: series mostly up to about 58 µM; 0% is about no effect
GloSensor cGMP: reduces cGMP signal in GloSensor control cells; shares compounds with NPR1 antag; HEK293 GloSensor cGMP, SNP-stimulated, luminescence; Potency, µM (highest dose often 57.6 µM), inactives show at the highest dose activity change, negative = inhibition, most hits filed as inhibitors; 1,400 tested, 69% active; calls by dose curve; note: % is set by controls: 0 for no effect and ±100 for the full control effect; nearly all actives have a fitted effect of over 70% in size
The depositor's hits bear a star; i = inactive; ? = inconclusive; . = not tested or not shown; ! = not active in a repeat; [ ] = dose if it differs, or a comment. Unless noted, calls come from the whole dose curve; as a rule, active = well fitted curve in the direction sought with a large enough effect; inconclusive = small, poorly fitted or top-dose-only effect, or another doubt; inactive = no such curve, though single readings can be large; an effect the other way counts as inactive or inconclusive. Potency is the fitted concentration of half-maximal effect.

SMILES	3T3 cytotox	Luciferase inh	NPR1 antag	HEK293 tox	NPR1 antag cnf	Npr2 selectivity	FLuc counter	GloSensor cGMP
Cc1ccc2nc(-c3ccc(F)cc3)c(CN3CCCC(C(N)=O)C3)cc2c1 (stereo not drawn)	?	?	-5.6%	?	.	.	.	.
c1csc(CN2Cc3[nH]cnc3C[C@H]2c2nc(-c3ccc4c(c3)OCO4)no2)c1	-23.6%[138 µM]	i	-4.8%[70.6 µM]	-22.8%[172 µM]	.	.	.	.
O=C(NCCc1ccccc1F)C1CCCN(c2ccnc3ccnn23)C1 (stereo not drawn)	-25.5%	.	.	?	.	.	.	.
COc1ccccc1-c1cccc(C(=O)N2CCN(C(=O)c3ccccc3)CC2)c1	-32.3%	.	.	?	.	.	.	.
Fc1ccc(-c2cnc([C@@H]3COCCN3Cc3c[nH]c4ccccc34)[nH]2)c(F)c1	?	i	25.1µM*	79.4µM*	35.3µM*	44.4µM*	-6.3%[86.2 µM]	39.6µM*
Cc1cccc(CC(=O)N2CCCN(c3cc(-c4ccc(Br)cc4)[nH]n3)CC2)c1	31.6µM*	i	?	?	?	24.3µM*	3.2%	24.3µM*
FC(F)(F)c1ccc(CN2CCC3(CC2)CC(c2cccnc2)=NO3)cc1	?	i	2.51µM*	?	6.85µM*	10.9µM*	2.2%	6.11µM*
O=C(Cc1ccccc1)N1CC(Oc2ccc(-c3nc(-c4ccccc4)no3)cc2)C1	-4.9%	?	?	?	.	.	.	.
Cc1ccc(C(=O)N2CCC(C(=O)N3CCC(N4Cc5cccn5C4=O)CC3)CC2)cc1	-16.9%	.	.	-14.2%	.	.	.	.
O=c1[nH]c(C2CCCN(Cc3cccs3)C2)nc2ccc(F)cc12 (stereo not drawn)	?	i	-2.6%	?	.	.	.	.
CCc1nc(NC(=O)C2CC(=O)N(c3n[nH]c4cccc(F)c34)C2)sc1C (stereo not drawn)	-25.3%	i	0.7%	?	.	.	.	.
COc1cc(CNC(=O)c2ccc3c(c2)N(C(=O)c2ccc(F)cc2)CC3)cc(OC)c1	?	i	?	?	21.7µM*	24.3µM*	2.7%	21.7µM*
COc1ccccc1OCC(=O)c1ccc2c(c1)N(C(C)C(=O)NCCc1ccccc1)C(=O)CO2 (stereo not drawn)	?	i	6.8%	?	.	.	.	.
Cc1nn2c(c1-c1ccccc1-c1ccccc1)N(Cc1ccccc1)CCC2	12.6µM*	i	14.1µM*	?	6.27µM*	8.86µM*	-7.7%[86.2 µM]	3.96µM*
CN1CC(=O)N(C2CNC2)Cc2c(NC3CC3)ncnc21	i	.	.	i	.	.	.	.
CS(=O)(=O)c1ccc(CN2CCC[C@H]2c2nc(-c3ccnc(N4CCOCC4)c3)no2)cc1	-1.4%	i	1.3%	i	.	.	.	.
COCC(=O)NC1CCN(C(=O)c2ccc(-c3ccc(OC)nn3)cc2)C1 (stereo not drawn)	0.5%	.	.	-30.0%	.	.	.	.
O=C(CCC1CC1)N1CCC(c2cc(Cc3ccccc3)[nH]n2)CC1	?	i	-26.7%	?	-27.4%	-25.4%	-11.8%	-26.8%
O=C(c1ccc(F)c(F)c1)N1CCN(C(=O)c2nnn3c2COC(c2ccc(Cl)cc2)C3)CC1 (stereo not drawn)	?	i	12.6µM*	-46.0%	21.7µM*	21.7µM*	7.7%	19.3µM*
CCOC(=O)CN1C(=O)CCN(C(=O)c2ccccc2OCC)CC(OC)c2ccccc21 (stereo not drawn)	?	.	.	-37.1%[57.5 µM]	.	.	.	.
O=C(Cc1c[nH]c2ncc(-c3ccc(F)c(Cl)c3)cc12)NCc1cccnc1	?	i	22.4µM*	?	39.6µM*	31.4µM*	-3.1%[86.2 µM]	28µM*
COc1cccc(-c2noc(CC3CCN(C(=O)c4ccccc4C)CC3)n2)c1	?	i	12.6µM*	?	12.2µM*	17.2µM*	-4.8%	12.2µM*
COc1ccc(NC(=O)c2cc3c(n2C)CCN(Cc2ccc(F)cc2)C3)cc1	?	?	-2.8%	?	.	.	.	.
FC(F)(F)c1ccc(N2C3CCC2CN(Cc2ccc(-c4ccccc4)cc2)C3)cc1	-3.7%	i	0.0%	i	.	.	.	.
Cc1ccc2nc(C3CCCN(Cc4ccc(-c5cncnc5)cc4)C3)[nH]c(=O)c2c1 (stereo not drawn)	4.3%	i	1.7%	4.6%	.	.	.	.
SMILES	3T3 cytotox	Luciferase inh	NPR1 antag	HEK293 tox	NPR1 antag cnf	Npr2 selectivity	FLuc counter	GloSensor cGMP
COc1cccc(CC(=O)NC2CCN(c3cc(-c4ccc(Cl)cc4)[nH]n3)CC2)c1	-23.9%	i	?	-29.6%	?	?	-2.6%	?
CCC[C@H]1CN(C(=O)c2ccccc2Cc2ccc(C)cc2)C[C@@H]1N	89.1µM*	i	-29.5%	?	?	?	-1.3%	-20.6%
CC1=C(C(=O)OC(C)C)C(c2ccc(C)cc2)CC(=O)N1Cc1cccc(C#N)c1 (stereo not drawn)	?	i	?	35.5µM*	?	?	1.2%	-1.8%
CC(C)c1noc(-c2cn(C3CCN(C(=O)c4ccc(Cl)s4)C3)nn2)n1 (stereo not drawn)	?	i	8.91µM*	?	12.2µM*	12.2µM*	-1.4%	13.7µM*
O=C(C1CCCN1C(=O)c1ccccc1Cl)N1CCC(c2nc3ccncc3[nH]2)C1 (stereo not drawn)	-11.8%	.	.	-5.7%	.	.	.	.
COc1ccccc1-c1cc(C(=O)NCc2cccnc2)nc2c1cnn2C	-22.9%	.	.	-11.2%	.	.	.	.
Cc1ccc(Cc2ccccc2C(=O)N2CCOC(C(F)(F)F)C2)cc1 (stereo not drawn)	-27.9%	i	-11.3%	?	.	.	.	.
CN(C)c1cccc(C(=O)N2CCC(OCCOc3ccc(F)cc3)CC2)c1	?	i	12.6µM*	?	24.3µM*	24.3µM*	-15.9%	21.7µM*
CCN1c2cc(C(=O)Nc3ccc(F)c(Cl)c3)ccc2C(=O)N2CCCC21 (stereo not drawn)	?	i	-5.3%	?	.	.	.	.
N#Cc1ccc(C(=O)NC2CCN(c3cc(-c4ccc(Cl)cc4)[nH]n3)CC2)cc1	-19.5%	i	?	?	?	?	-2.0%	?
COc1cccc(CC(=O)N2CCN(C(=O)c3nnn4c3COC(c3ccc(C)cc3)C4)CC2)c1 (stereo not drawn)	-6.7%	i	?	?	24.3µM*	?	3.6%	?
